# Records with an inconclusive call do not appear. Calls of active or inactive are those of the source. The calls were made as follows, unless noted: active = hit-call score of the fitted dose curve at least 0.9, where 1 is the maximum; inactive = score below 0.9.
# Assays:
# [1] = molecular target: human Thyroid Receptor alpha (THRa1), THRA (gene 7067) (UniProt P10827); experiment: ATG_THRa1_TRANS: Attagene TRANS-FACTORIAL HepG2 Assay for human Thyroid Receptor alpha (THRa1) (AID 2283014; active = hit-call score of the fitted dose curve at least 0.9, where 1 is the maximum)
# human Thyroid Receptor alpha (THRa1), THRA (gene 7067), sequence (P10827 whole entry, looked up, the tested form may be a part): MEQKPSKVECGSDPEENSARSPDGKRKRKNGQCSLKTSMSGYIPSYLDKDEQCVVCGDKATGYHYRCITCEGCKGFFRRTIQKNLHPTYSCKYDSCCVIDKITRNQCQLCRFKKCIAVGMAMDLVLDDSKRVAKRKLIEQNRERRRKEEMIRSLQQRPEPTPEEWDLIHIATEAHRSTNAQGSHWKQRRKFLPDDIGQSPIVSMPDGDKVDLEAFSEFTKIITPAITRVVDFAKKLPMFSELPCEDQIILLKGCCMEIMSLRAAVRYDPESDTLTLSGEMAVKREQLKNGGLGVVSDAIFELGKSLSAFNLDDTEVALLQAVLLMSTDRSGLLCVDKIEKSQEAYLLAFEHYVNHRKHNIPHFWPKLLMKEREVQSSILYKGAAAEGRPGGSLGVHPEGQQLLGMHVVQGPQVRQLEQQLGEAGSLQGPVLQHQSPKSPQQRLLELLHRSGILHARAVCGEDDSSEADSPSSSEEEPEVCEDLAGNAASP
# Outline: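 Transient HepG2 transfection, NR-Gal4 chimera driving GAL4-UAS reporters; 24 h compound exposure; total RNA, oligo(dT) RT, PCR, fluorescent primer extension, capillary electrophoresis. Upward direction vs DMSO control.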
# [2] = molecular target: human Vitamin D Receptor (VDR), VDR (gene 7421) (UniProt P11473); experiment: ATG_VDR_TRANS: Attagene TRANS-FACTORIAL HepG2 Assay for human Vitamin D Receptor (VDR) (AID 2283022; active = hit-call score of the fitted dose curve at least 0.9, where 1 is the maximum)
# human Vitamin D Receptor (VDR), VDR (gene 7421), sequence (P11473 whole entry, looked up, the tested form may be a part): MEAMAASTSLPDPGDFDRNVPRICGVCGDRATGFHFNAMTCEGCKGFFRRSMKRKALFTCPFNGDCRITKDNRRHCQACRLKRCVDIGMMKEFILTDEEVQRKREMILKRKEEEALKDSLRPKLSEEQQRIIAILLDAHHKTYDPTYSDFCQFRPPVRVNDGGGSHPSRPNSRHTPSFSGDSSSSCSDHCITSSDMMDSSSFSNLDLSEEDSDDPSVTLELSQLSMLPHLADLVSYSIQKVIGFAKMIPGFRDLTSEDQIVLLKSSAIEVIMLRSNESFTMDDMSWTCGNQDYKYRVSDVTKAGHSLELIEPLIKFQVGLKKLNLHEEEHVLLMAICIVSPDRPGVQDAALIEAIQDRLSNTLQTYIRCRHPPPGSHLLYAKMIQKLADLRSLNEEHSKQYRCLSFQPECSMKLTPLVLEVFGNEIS
# Outline: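 RT-PCR/capillary electrophoresis read-out of reporter mRNA induction in transiently transfected HepG2; 24 h dosing; chimeric NR-Gal4 (TRANS format); gain-of-signal fit against DMSO baseline.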
# [3] = read-out: E-selectin (Homo sapiens) (UniProt P16581); experiment: BSK_3C_Eselectin: BioMAP Diversity Plus: 3C Assay for Eselectin Biomarker Activity (AID 2283015); conditions: primary human endothelial cells (HUVEC); actives raise or lower the signal;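 as to outcome: cell surface E-selectin protein quantified by ELISA 24 h after dosing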
# Outline: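 HUVEC, 3C stimulation; compound exposure 24 h; E-selectin by ELISA; gain- or loss-of-signal fitted bidirectionally vs DMSO baseline.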
# [4] = read-out: Interleukin-1 alpha (IL1a), IL1A (gene 3552); experiment: BSK_BE3C_IL1a: BioMAP Diversity Plus: BE3C Assay for Interleukin-1 alpha (IL1a) Biomarker Activity (AID 2283016); conditions: primary human bronchial epithelial cells; actives raise or lower the signal
# Outline: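 Signal from IL-1a ELISA, taken 24 h after chemical dosing of human bronchial epithelial cells, is compared with DMSO as baseline using bidirectional curve fitting.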
# [5] = read-out: Monocyte Chemoattractant Protein-1 (MCP1), CCL2 (gene 6347); experiment: BSK_3C_MCP1: BioMAP Diversity Plus: 3C Assay for Monocyte Chemoattractant Protein-1 (MCP1) Biomarker Activity (AID 2283017); conditions: primary human endothelial cells (HUVEC); actives raise or lower the signal
# Outline: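 HUVEC, 3C system; 24 h chemical exposure; MCP-1 by ELISA; bidirectional curve fit vs DMSO baseline.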
# [6] = read-out: Monocyte Chemoattractant Protein-1 (MCP1), CCL2 (gene 6347); experiment: BSK_4H_MCP1: BioMAP Diversity Plus: 4H Assay for Monocyte Chemoattractant Protein-1 (MCP1) Biomarker Activity (AID 2283018); conditions: primary human endothelial cells (HUVEC); actives raise or lower the signal
# Outline: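 Endothelial cells from umbilical vein were treated with test chemical, then after 24 h MCP-1 levels were quantified by ELISA; endpoint values came from bidirectional fitting with DMSO as baseline of activity.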
# [7] = read-out: Human Leukocyte Antigen - DR isotype (HLADR), HLA-DRA (gene 3122); experiment: BSK_3C_HLADR: BioMAP Diversity Plus: 3C Assay for Human Leukocyte Antigen - DR isotype (HLADR) Biomarker Activity (AID 2283019); conditions: primary human endothelial cells (HUVEC); actives raise or lower the signal;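 as to outcome: ELISA of cell-surface HLA-DR on HUVEC 24 h after dosing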
# Outline: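 HUVEC, 3C stimulation, 24 h post-dose; HLA-DR by ELISA; bidirectional curve fit vs DMSO baseline; gain or loss of signal scored.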
# [8] = read-out: Monokine induced gamma interferon (MIG), CXCL9 (gene 4283); experiment: BSK_3C_MIG: BioMAP Diversity Plus: 3C Assay for Monokine induced gamma interferon (MIG) Biomarker Activity (AID 2283021); conditions: primary human endothelial cells (HUVEC); actives raise or lower the signal
# Outline: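 Endothelial primary cells (human umbilical vein) are dosed with test chemical in the 3C system. MIG levels are measured by ELISA at 24 h and fitted in both directions relative to DMSO.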
# [9] = read-out: Interleukin-8 (IL8), CXCL8 (gene 3576); experiment: BSK_3C_IL8: BioMAP Diversity Plus: 3C Assay for Interleukin-8 (IL8) Biomarker Activity (AID 2283020); conditions: primary human endothelial cells (HUVEC); actives raise or lower the signal
# Outline: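 Endothelial primary cells of human umbilical vein origin are dosed with chemical; after 24 h the IL-8 biomarker is measured by ELISA, and concentration–response is fitted in both directions versus DMSO.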
# E-selectin (Homo sapiens), sequence (P16581 whole entry, looked up): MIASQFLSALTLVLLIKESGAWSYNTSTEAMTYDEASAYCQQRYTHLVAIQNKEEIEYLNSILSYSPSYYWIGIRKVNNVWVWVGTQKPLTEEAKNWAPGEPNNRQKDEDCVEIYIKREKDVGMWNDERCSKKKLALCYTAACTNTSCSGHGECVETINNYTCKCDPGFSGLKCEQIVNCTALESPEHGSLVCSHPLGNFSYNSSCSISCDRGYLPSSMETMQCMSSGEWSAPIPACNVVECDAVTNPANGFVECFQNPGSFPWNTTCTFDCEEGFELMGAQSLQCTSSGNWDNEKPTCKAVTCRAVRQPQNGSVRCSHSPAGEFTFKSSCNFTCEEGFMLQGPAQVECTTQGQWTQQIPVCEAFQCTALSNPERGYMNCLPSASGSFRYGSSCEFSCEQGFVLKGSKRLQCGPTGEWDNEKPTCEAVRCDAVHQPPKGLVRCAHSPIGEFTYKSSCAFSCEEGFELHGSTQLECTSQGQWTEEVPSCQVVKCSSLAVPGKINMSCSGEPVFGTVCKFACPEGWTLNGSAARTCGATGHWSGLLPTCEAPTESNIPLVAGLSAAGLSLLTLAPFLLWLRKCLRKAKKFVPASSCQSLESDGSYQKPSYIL
smiles,measurement,setting,value
COC(O)c1ccccc1 (stereo unspecified),outcome,[1],inactive
same,outcome,[2],inactive
NC(C(F)(F)F)C(F)(F)F,outcome,[1],inactive
same,outcome,[2],inactive
FC(F)(F)C1(F)C(F)(F)C(F)(F)C(F)(F)C1(F)F,outcome,[1],inactive
same,outcome,[2],inactive
C=Cc1ccc(O)c(OC)c1,outcome,[1],inactive
same,outcome,[2],inactive
CCCCCCCCCCCCOC(=O)c1cc(O)c(O)c(O)c1,outcome,[1],inactive
same,outcome,[2],inactive
CC1CCC(C(=O)O)CC1 (stereo unspecified),outcome,[1],inactive
same,outcome,[2],inactive
CCCCCCCCCCCCCCCC(=O)OC,outcome,[1],inactive
same,outcome,[2],inactive
CCOC(=O)c1nc(C(Cl)(Cl)Cl)n(-c2ccc(Cl)cc2Cl)n1,AC50,[1],2110 nM (active)
same,outcome,[2],inactive
C=CC(=O)OCCN(CC)CC,outcome,[1],inactive
same,outcome,[2],inactive
O=C(Nc1ccc(Cl)c(Cl)c1)c1cc(Cl)cc(Cl)c1O,AC50,[1],1350 nM (active)
same,outcome,[2],inactive
Cn1sccc1=O,outcome,[1],inactive
same,outcome,[2],inactive
NNC(=O)CCCCC(=O)NN,outcome,[1],inactive
same,outcome,[2],inactive
O=C(c1cc(O)c(O)c(O)c1)c1ccc(O)c(O)c1O,outcome,[1],inactive
same,outcome,[2],inactive
Cc1ccc(C)c(S(=O)(=O)O)c1,outcome,[1],inactive
same,outcome,[2],inactive
CCN(CC)CC,outcome,[1],inactive
same,outcome,[2],inactive
O=S(=O)(c1ccc(OCc2ccccc2)cc1)c1ccccc1O,outcome,[1],inactive
same,outcome,[2],inactive
CCCCCCc1ccc(N)cc1,outcome,[1],inactive
same,outcome,[2],inactive
CCCCCCCCC1CCC(=O)O1 (stereo unspecified),outcome,[1],inactive
same,outcome,[2],inactive
O=c1cc(-c2ccccc2)oc2ccc3ccccc3c12,outcome,[1],inactive
same,outcome,[2],inactive
COC(=O)C(F)(F)C(F)(F)C(F)(F)F,outcome,[1],inactive
same,outcome,[2],inactive
CCOCCOCC,outcome,[1],inactive
same,outcome,[2],inactive
CCCCCCCCCCCC[N+](C)(C)CCCCCCCCCCCC,outcome,[1],inactive
same,outcome,[2],inactive
CCCCCCCC(OC)OC,outcome,[2],inactive
O=C1NS(=O)(=O)c2ccccc21,outcome,[3],inactive
same,outcome,[4],inactive
same,outcome,[5],inactive
same,outcome,[6],inactive
same,outcome,[7],inactive
same,outcome,[8],inactive
O=C(O)CCC(F)(F)C(F)(F)C(F)(F)C(F)(F)C(F)(F)F,outcome,[3],inactive
same,outcome,[4],inactive
same,outcome,[5],inactive
same,outcome,[6],inactive
same,outcome,[7],inactive
same,outcome,[8],inactive
same,outcome,[2],inactive
COCN(COC)c1nc(N(COC)COC)nc(N(COC)COC)n1,outcome,[3],inactive
same,outcome,[4],inactive
same,outcome,[5],inactive
same,outcome,[6],inactive
same,outcome,[7],inactive
same,outcome,[9],inactive
same,outcome,[8],inactive
same,outcome,[2],inactive
CCCC=O,outcome,[2],inactive
N=C(N)c1ccc(OCCCCCOc2ccc(C(=N)N)cc2)cc1,AC50,[3],932 nM (active)
same,outcome,[4],inactive
same,outcome,[5],inactive
same,outcome,[6],inactive
same,AC50,[7],10100 nM (active)
same,outcome,[8],inactive
same,outcome,[2],inactive
O=C(O)C(=O)O,outcome,[2],inactive
Cc1ccc2ccc3ccc(C)cc3c2c1,outcome,[2],inactive
Nc1ccc(O)c(C(=O)O)c1,outcome,[2],inactive
CC(C)CCOCCC(C)C,outcome,[2],inactive
C=CC(F)(F)C(F)(F)C(F)(F)C(F)(F)F,outcome,[2],inactive
COC(=O)C(F)(F)C(F)(F)C(F)(F)C(F)(F)C(F)(F)F,outcome,[2],inactive
O=C(NO)c1ccccc1,outcome,[3],inactive
same,outcome,[4],inactive
same,outcome,[5],inactive
same,outcome,[6],inactive
same,outcome,[7],inactive
same,outcome,[8],inactive
same,outcome,[2],inactive
Brc1cc(Br)c(Oc2c(Br)cc(Br)c(Br)c2Br)cc1Br,outcome,[2],inactive
CCCCCCCCC(C)=O,outcome,[2],inactive
FCOC(C(F)(F)F)C(F)(F)F,outcome,[2],inactive
c1ccc(CNc2ncnc3c2ncn3C2CCCCO2)cc1 (stereo unspecified),outcome,[2],inactive
COc1ccc(C#N)cc1,outcome,[2],inactive
Oc1c(Cl)ccc(Cl)c1Cl,outcome,[2],inactive
OCC(F)(F)C(F)(F)C(F)(F)C(F)(F)C(F)(F)C(F)(F)C(F)(F)C(F)(F)C(F)(F)C(F)(F)C(F)(F)F,outcome,[3],inactive
same,outcome,[4],inactive
same,outcome,[5],inactive
same,outcome,[6],inactive
same,outcome,[7],inactive
same,outcome,[9],inactive
same,outcome,[8],inactive
same,outcome,[2],inactive
FC(F)(F)C1(F)C(F)(F)C(F)(F)C(F)(F)C(F)(C(F)(F)F)C1(F)F (stereo unspecified),outcome,[2],inactive
CCO[Si](CCC1CCC2OC2C1)(OCC)OCC (stereo unspecified),outcome,[2],inactive
OCC1CCC(CO)CC1 (stereo unspecified),outcome,[2],inactive
CCCCCCCCCCCCOS(=O)(=O)O,outcome,[3],inactive
same,outcome,[4],inactive
same,outcome,[5],inactive
same,outcome,[6],inactive
same,outcome,[7],inactive
same,outcome,[9],inactive
same,outcome,[8],inactive
CCC(C)c1nccnc1OC (stereo unspecified),outcome,[2],inactive
CCN(CCC#N)c1ccccc1,outcome,[2],inactive
O=C(c1ccccc1)c1ccccc1,outcome,[3],inactive
same,outcome,[4],inactive
same,outcome,[5],inactive
same,outcome,[6],inactive
same,outcome,[7],inactive
same,outcome,[9],inactive
same,outcome,[8],inactive
same,outcome,[2],inactive
CCCCc1ccc2ccccc2c1S(=O)(=O)O,outcome,[2],inactive
C=CC(=C)CC/C=C(\C)CCC=C(C)C,outcome,[3],inactive
same,outcome,[4],inactive
same,outcome,[5],inactive
same,outcome,[6],inactive
same,outcome,[7],inactive
same,outcome,[8],inactive
CC1CCC(CO)CC1 (stereo unspecified),outcome,[2],inactive
O=C(F)C(F)(F)C(F)(F)C(F)(F)C(=O)F,outcome,[2],inactive
COc1cc(OC)nc(NC(=O)NS(=O)(=O)Nc2ccccc2C(=O)N(C)C)n1,outcome,[3],inactive
same,outcome,[4],inactive
same,outcome,[5],inactive
same,outcome,[6],inactive
same,outcome,[7],inactive
same,outcome,[8],inactive

# — PubChem BioAssay (EPA / NIEHS)
